Rows were chosen to be rich in hits. Some 4.8% of all compounds tested hit in one or more screens of this group.
ssDAF-12 act: activators of S. stercoralis DAF-12 nuclear receptor | activation, % at 6.8 µM | HEK293 ssDAF-12/GRIP1 lit1-tk-luc reporter, luminescence; % of 3 µM dafachronic acid response | AID 652126 | 370,000 tested, 1% active;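 active means activation above the mean over all tested compounds plus 3 SD, cut at about 0.9% in these data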;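 further: 0% = DMSO-only wells and 100% = 3 µM delta7-dafachronic acid wells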
SMARCA2 act: activators of SMARCA2 function. MG213 cells, MMTV-luciferase reporter, dexamethasone, overnight. activation, % at 9.1 µM. 370,000 tested, 1% active. AID 652017; in the data active means activation above about 7.8%;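 further: 0% = vehicle wells and 100% = reference activator wells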
DAX1 inh-1: inhibitors of DAX1 repression of SF-1 activated StAR promoter; HEK293T StAR-luciferase reporter, SF-1/DAX-1 repression relief; inhibition, % at 6.8 µM; 370,000 tested, 1.1% active;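 active means inhibition above the mean over all tested compounds plus 3 SD, cut at about 3.6% in these data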;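 further: 0% = DAX-1 cells with DMSO and 100% = cells lacking DAX-1 with DMSO; higher inhibition means more luminescence from relief of DAX-1 repression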
DAX1 inh-2: inhibits human nuclear receptor DAX1 | P51843 | HEK293 Gal4-DAX1 luciferase reporter, luminescence | inhibition, % at 6.75 µM | 340,000 tested, 0.99% active;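 active means inhibition above the mean over all tested compounds plus 3 SD, cut at about 4.2% in these data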;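 further: 0% = DAX1-transfected cells with DMSO and 100% = empty-vector control cells with DMSO; inhibition shows as a rise in luminescence from relieved DAX1 repression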
Target sequence (P51843 207-470 limits assumed): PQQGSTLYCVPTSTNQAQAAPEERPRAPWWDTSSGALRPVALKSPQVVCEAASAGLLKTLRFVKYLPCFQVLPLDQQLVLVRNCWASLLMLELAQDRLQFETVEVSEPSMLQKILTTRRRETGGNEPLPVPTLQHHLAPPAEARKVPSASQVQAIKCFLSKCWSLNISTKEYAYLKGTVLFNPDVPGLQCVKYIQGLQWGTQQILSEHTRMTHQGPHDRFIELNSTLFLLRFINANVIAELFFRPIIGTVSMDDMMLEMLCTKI
hgDAF12 agonist: activates the H. glycines DAF-12 receptor ligand-binding domain. AID 687014. activation, % at 6.8 µM. HEK293 GAL4-hgDAF12 UAS-luciferase reporter, agonist luminescence; normalized to butyrate control. 370,000 tested, 1.8% active;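 active means activation above a cutoff set at the mean of all screened compounds plus 3 SD, cut at about 10% in these data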;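 further: 0% = DMSO wells and 100% = sodium butyrate wells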
hcDAF12 agonist: activators of H. contortus DAF-12 nuclear receptor; HEK293 hcDAF-12 lit1-tk-luc reporter, luminescence; 0% DMSO, 100% Δ7-dafachronic acid; activation, % at 6.8 µM; 370,000 tested, 1.4% active; AID 652067;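 active means activation above the mean of all tested compounds plus 3 SD, cut at about 5.5% in these data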;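 further: 100% = response to 3 µM Δ7-dafachronic acid high control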
SMARCA2 conf: SMARCA2 activation, confirmation screen | 3,500 tested, 30% active | activation, % at 9.1 µM | shares compounds with SMARCA2 act | MG213 cells, MMTV-luciferase with dexamethasone, luminescence, overnight; MG213 cells expressing E1A, Rb sequestered; DMSO wells 0%, reference activator 100%;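 active means activation above its plate's cutoff, the mean activation of tested wells plus 3 SD, cut at about 7.9% in these data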
GAL4-VP16 Luc: counter-screen for SMARCA2 activators: GAL4-VP16 luciferase reporter activation | HEK293 GAL4-VP16 pG5luc reporter, luciferase luminescence; scaled: DMSO wells 0%, SAHA wells 100% | 3,500 tested, 41% active | activation, % at 9.1 µM | shares compounds with SMARCA2 act;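 active means activation above the solvent-only control well mean plus 3 SD, averaged across control plates, cut at about 5.2% in these data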
LXRb hcDAF ctr: counter-screen for hcDAF-12 agonists: agonists of human LXR-beta | AID 743027 | 3,400 tested, under 10 active | HEK293 Gal4-LXR tk-luc reporter, luminescence, 24 h; normalized: DMSO 0%, positive control 100% | activation, % at 6.8 µM | shares compounds with hcDAF12 agonist;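 active means mean percent activation of the reporter above a cutoff set as the average over tested compounds plus their standard deviation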
Target sequence (P55055 whole entry, looked up, the tested form may be a part): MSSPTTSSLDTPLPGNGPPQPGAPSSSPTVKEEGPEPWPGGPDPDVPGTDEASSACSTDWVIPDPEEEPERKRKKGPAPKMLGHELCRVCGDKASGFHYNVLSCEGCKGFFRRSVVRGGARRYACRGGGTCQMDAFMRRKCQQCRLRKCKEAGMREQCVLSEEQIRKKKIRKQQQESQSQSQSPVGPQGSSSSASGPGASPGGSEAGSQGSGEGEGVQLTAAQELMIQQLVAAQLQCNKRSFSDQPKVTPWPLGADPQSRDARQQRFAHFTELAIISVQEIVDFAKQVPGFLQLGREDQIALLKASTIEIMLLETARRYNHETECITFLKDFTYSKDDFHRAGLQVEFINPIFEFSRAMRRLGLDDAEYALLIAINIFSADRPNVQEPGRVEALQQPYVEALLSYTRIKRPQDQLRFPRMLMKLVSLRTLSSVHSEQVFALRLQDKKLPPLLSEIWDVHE
hcDAF12 ag: confirmation of H. contortus DAF-12 agonists; shares compounds with hcDAF12 agonist; activation, % at 6.8 µM; HEK293 hcDAF-12 lit1-tk-luc reporter, luminescence; % of Δ7-dafachronic acid response; 3,400 tested, 61% active;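 active means mean activation across triplicate tests above the threshold derived from the earlier primary screen, cut at about 5.5% in these data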;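 further: 0% = DMSO only wells and 100% = 3 µM Δ7-dafachronic acid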
hgDAF12 ag: confirmation of H. glycines DAF-12 agonists; shares compounds with hgDAF12 agonist; HEK293 GAL4-hgDAF12 luciferase reporter, agonist mode; percent of butyrate response; activation, % at 6.8 µM; 3,300 tested, 80% active; AID 743050;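 active means mean activation over triplicate wells above the hit cutoff derived from the earlier primary screen, cut at about 11% in these data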;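 further: 0% = DMSO low control and 100% = 2 mM sodium butyrate high control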
LXR ag 2: counter-screen for DAF-12 agonists: agonists of human LXR-beta | 3,300 tested, under 10 active | activation, % at 6.8 µM | AID 743051 | HEK293 Gal4-LXR luciferase reporter, 24 h | shares compounds with hgDAF12 agonist;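 active means mean activation of the triplicate above a set limit carried over from the primary screen, none filed active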
Starred values were filed as active, the others as inactive; . = no result given.

SMILES | ssDAF-12 act | SMARCA2 act | DAX1 inh-1 | DAX1 inh-2 | hgDAF12 agonist | hcDAF12 agonist | SMARCA2 conf | GAL4-VP16 Luc | hgDAF12 ag | LXR ag 2 | others
Cc1nc2cc(-c3ccc(Cl)cc3)nn2c(NCCN(C)C)c1C | 1.5* | 9.9* | 1 | 2 | 6 | 13* | 19* | 7.9* | . | . | LXRb hcDAF ctr=0;hcDAF12 ag=7.5*
O=C(OCc1cn(Cc2cc(F)cc(F)c2)nn1)N1CCOCC1 | -2 | -6 | 0 | . | -2 | 1 | . | . | . | .
COc1cccc(-c2ccc3c(N)c(C(=O)NC4CC4)sc3n2)c1 | -1 | 13* | 1 | 4.7* | 11* | 1 | 3 | 8.5* | . | .
Cc1ccc(NC(=O)CSc2nnc(-c3cc(-c4ccc(Cl)cc4)n[nH]3)n2N)cc1 | -1 | -5 | 0 | . | 3 | 4 | . | . | . | .
O=C(Nc1ccc2c(c1)OCO2)NC1CCN(S(=O)(=O)c2ccc(F)cc2)CC1 | 0 | -4 | 0 | . | 2 | 0 | . | . | . | .
CN(C)[C@@H]1CCN(c2ccc3c(c2)OCCCN(C2CC2)S3(=O)=O)C1 | -1 | 0 | -1 | . | 1 | 1 | . | . | . | .
CCOC(=O)C1CCCN(CC(=O)Nc2cc(C)cc(C)c2)C1 (configuration not stated) | -1 | -1 | 1 | 0 | 1 | 0 | . | . | . | .
O=C1C=C(c2cccs2)C[C@H](c2ccccc2)[C@H]1n1nnc([N+](=O)[O-])n1 | -2 | 8.3* | 0 | 0 | -2 | -2 | 8.3* | 2 | . | .
Cc1cc2[nH]c3c(c[n+](C)c4ccccc34)c2cc1C | 1.0* | 112* | -1 | 0 | 6 | 14* | -16 | -1 | . | . | LXRb hcDAF ctr=2;hcDAF12 ag=10*
CC[C@@H](CCCCCC#N)CCC(=O)N(c1ccccc1)c1ccccc1 | -2 | -6 | -2 | . | -6 | -4 | . | . | . | .
COc1ccc(Cl)cc1NC(=O)CSc1nnc(C)c(=O)n1N | -1 | 8.3* | 0 | 1 | 0 | 0 | 6 | 0 | . | .
COC(=O)C1=C(C)N(Cc2ccccc2C(F)(F)F)C(=NCC2CC2)NC1CCc1ccccc1 (configuration not stated) | -1 | 0 | -2 | . | -1 | -1 | . | . | . | .
COc1cc(CCC(=O)Nc2ncc(C)s2)cc(OC)c1OC | -1 | -1 | 0 | 0 | 2 | -1 | . | . | . | .
Cc1sc(NC(=O)CSC2=NCCS2)nc1-c1ccccc1 | -2 | -5 | -2 | -2 | -3 | -2 | . | . | . | .
Cc1ccc(C(=O)N(C)Cc2nc3ccccc3c(=O)[nH]2)cc1NC(=O)c1ccco1 | 0 | 8.1* | 0 | 1 | -1 | 0 | -1 | 1 | . | .
CC[n+]1c(/C=C/c2ccc(OC)c(OC)c2)ccc2ccccc21 | 1.1* | 5 | 3 | 4.4* | 17* | 9.3* | . | . | 18* | 1 | LXRb hcDAF ctr=1;hcDAF12 ag=9.7*
Cc1cccc(C)c1NC(=O)[C@@H]1CC(=O)O[C@@H]1c1ccccc1 | -1 | -4 | -1 | . | -2 | 0 | . | . | . | .
COc1ccccc1C(=O)NNC(=O)C1CCN(C(=O)OC(C)(C)C)CC1 | 0 | -2 | 0 | 0 | 1 | 7.1* | . | . | . | . | LXRb hcDAF ctr=0;hcDAF12 ag=5
C/C(=N\N(c1ccccc1)c1ccccc1)c1ccc(O)cc1 | -1 | 3 | 0 | 2 | -1 | -2 | . | . | . | .
Oc1ccc(-c2cn3ccccc3n2)cc1 | 1 | 6 | 2 | 2 | 13* | 4 | . | . | 15* | 1
CC(=O)N1c2ccc(S(=O)(=O)N3CCC(C(=O)NCc4ccc(C)cc4)CC3)cc2CC1C (configuration not stated) | -1 | 11* | 0 | -1 | -3 | -2 | -2 | 1 | . | .
COC(=O)[C@]12C[C@H](CC(=O)NCCCCc3ccccc3)C(=O)N(Cc3cccc4ccccc34)C1=C[C@H](COCc1ccccc1)O[C@@H]2C | -1 | -4 | 2 | . | 3 | -1 | . | . | . | .
c1csc(C2=NNC(=NC3CCCCC3)SC2)c1 | 1.5* | 4 | 3 | . | 17* | 10* | . | . | 16* | 1 | LXRb hcDAF ctr=1;hcDAF12 ag=6
O=C1CC(c2ccccc2)Sc2nc3ccccc3n21 (configuration not stated) | 1.1* | 12* | 4.0* | 3 | 19* | 6.9* | 8.8* | 8.6* | 12* | 1 | LXRb hcDAF ctr=1;hcDAF12 ag=7.3*
Cc1ccc(-n2c(SCC(=O)Nc3cccc4ccccc34)nnc2-c2cnccn2)cc1 | -2 | -6 | 0 | . | 3 | -1 | . | . | . | .
SMILES | ssDAF-12 act | SMARCA2 act | DAX1 inh-1 | DAX1 inh-2 | hgDAF12 agonist | hcDAF12 agonist | SMARCA2 conf | GAL4-VP16 Luc | hgDAF12 ag | LXR ag 2 | others
Cc1cc(N2CCNC[C@H]2C)ccc1N1C[C@@H](C)O[C@@H](C)C1 | -1 | -2 | -1 | . | 2 | 0 | . | . | . | .
COc1ccccc1-n1cc(-c2ccccc2)c2c(=S)nc[nH]c21 | -2 | 8.4* | 0 | 0 | -1 | 0 | 1 | 1 | . | .
O=C(NCc1cccnc1)O[C@H]1CC[C@@]23CCCN2C(=O)CCC[C@H]3C1 | -1 | . | . | . | -1 | 0 | . | . | . | .
Brc1ccc(-c2csc(N3CCCCCC3)n2)cc1 | -2 | 1 | 0 | 2 | -1 | -3 | . | . | . | .
O=C(NCCc1ccccc1)OCc1cn(Cc2cccc(F)c2F)nn1 | 0 | 1 | 0 | . | 1 | 0 | . | . | . | .
Cc1ccc(-c2nc3ccc(Cl)cn3c2Cc2cccc(Cl)c2)cc1 | 0 | 1 | 4.1* | . | 14* | 6.6* | . | . | 8 | 0 | LXRb hcDAF ctr=1;hcDAF12 ag=3
Cc1ccc(NC(=O)c2ccc3snnc3c2)cc1 | -1 | 9.2* | 2 | 0 | 16* | 2 | 3 | 12* | 16* | 0

Source: PubChem BioAssay
